The full list was thinned out, with hits kept by preference.
LmPK inh = qHTS Assay for Inhibitors of Leishmania Mexicana Pyruvate Kinase (LmPK). Q27686. purified LmPK, Kinase-Glo ATP luminescence, 1 h. Potency, µM (titrated, usually from 57.5 µM), usual class: inhibitors. 290,000 compounds, 0.37% hits
Target sequence (Q27686 whole entry, looked up): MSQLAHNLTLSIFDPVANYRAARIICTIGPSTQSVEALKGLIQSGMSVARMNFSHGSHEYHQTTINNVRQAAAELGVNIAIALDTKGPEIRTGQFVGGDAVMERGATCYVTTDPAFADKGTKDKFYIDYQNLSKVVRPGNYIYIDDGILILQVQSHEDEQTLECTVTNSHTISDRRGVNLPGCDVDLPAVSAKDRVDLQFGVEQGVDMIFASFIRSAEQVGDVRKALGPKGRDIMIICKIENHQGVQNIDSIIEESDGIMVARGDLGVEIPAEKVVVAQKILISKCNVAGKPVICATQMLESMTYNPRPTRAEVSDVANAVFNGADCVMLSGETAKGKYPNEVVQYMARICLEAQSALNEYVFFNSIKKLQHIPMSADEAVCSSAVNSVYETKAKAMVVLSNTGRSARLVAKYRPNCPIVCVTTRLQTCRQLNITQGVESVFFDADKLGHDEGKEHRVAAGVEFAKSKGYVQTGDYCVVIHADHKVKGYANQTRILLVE
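Purified LmPK (0.1 nM) with 0.5 mM PEP and 0.1 mM ADP in imidazole buffer pH 7.2 with MgCl2/KCl, 1 h at room temperature. ATP formed was read by luciferase luminescence and normalized to no-enzyme and uninhibited controls.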
Giardia FBPA inh = qHTS Assay for Inhibitors of Fructose-1,6-bisphosphate Aldolase from Giardia Lamblia; A8B2U2; purified Giardia FBPA; Potency, µM (highest dose often 59.6 µM), usual class: inhibitors; 290,000 compounds, 0.71% hits; AID 2451, 2010; note: nearly all actives have a fitted effect of over 55% in size
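Giardia FBPA (40 nM reagent) was preincubated 10 min at RT with compound (up to 57.5 uM final), then substrate plus GAPDH/TPI/NAD/arsenate coupling system with diaphorase/resazurin was added; resorufin fluorescence (525/598 nm) was read after 20 min.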
Shiga inhibitor = A qHTS for Small Molecule Inhibitors of Shiga Toxin; Vero cells, Shiga toxin protein synthesis inhibition reporter; inhibition, % at 38.7 µM; 290,000 compounds, 9.2% hits; AID 2315, 2010; in the data active = inhibition mostly above about 28%, no sharp cut-off; inactive = mostly below about 43%
CHX counter = Cycloheximide Counterscreen for Small Molecule Inhibitors of Shiga Toxin | cell reporter, cycloheximide protein synthesis inhibition counterscreen | max response, % | 300,000 compounds, 12% hits | AID 2314, 2010; in the data active = max response mostly above about 13%, no sharp cut-off; inactive = mostly below about 14%; note: read at 38.3 µM for the half of the compounds with a filed dose
Sm TGR block = qHTS Assay for the Inhibitors of Schistosoma Mansoni Peroxiredoxins; Schistosoma mansoni thioredoxin glutathione reductase (TGR), Q962Y6; purified TGR, DTNB reduction, TNB absorbance 405 nm; Potency, µM (highest dose often 114 µM), usual class: inhibitors; 360,000 compounds, 3% hits; note: nearly all actives have a fitted effect of over 60% in size
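TGR 20 nM + NADPH 100 uM (dispensed conc.), cpd preinc 15 min RT; start with NADPH (500 uM addition) then DTNB (15 mM addition). Kinetic TNB absorbance, 405 nm filter. Four-parameter Hill fit across titration.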
TbPYK inhibitor = qHTS of Trypanosoma Brucei Inhibitors. pyruvate kinase (Trypanosoma brucei), Q57TT1. TbPYK enzyme, Kinase-Glo Plus ATP luminescence, 45 min. Potency, µM (series often up to 76.8 µM), usual class: inhibitors. 410,000 compounds, 0.12% hits; note: nearly all actives have a fitted effect of over 50% in size
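In this concentration-response screen, enzyme-free wells defined baseline while DMSO plates tracked drift. Each reaction combined TbPYK, substrate, compound and 130 uM ADP for 45 min at room temperature. Kinase-Glo Plus luminescence gave the signal.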
Large screens that a line does not name were inactive. Unless noted, calls come from the whole dose curve; as a rule, active = well fitted curve in the direction sought with a large enough effect; inconclusive = small, poorly fitted or top-dose-only effect, or another doubt; inactive = no such curve, though single readings can be large; an effect the other way counts as inactive or inconclusive.

COc1ccc(NC(=O)c2sccc2SCc2cccc(C(F)(F)F)c2)cc1	Shiga inhibitor 36, CHX counter 16
Cc1ccc(Cl)cc1N(CC(=O)NC(C)c1ccccc1)S(C)(=O)=O (configuration not stated)	none
CC(C)Oc1ccc(CNC(=O)CCn2c(=O)c3cccn3c3ccc(F)cc32)cc1	none (no result: LmPK inh, Giardia FBPA inh, Shiga inhibitor, CHX counter)
O=C(NCc1ccccc1F)C1CCCN(S(=O)(=O)N2CCOCC2)C1 (configuration not stated)	none
COc1ccc(Nc2nc(N)nc(CSC(=S)N3CCOCC3)n2)cc1	Shiga inhibitor 67.4, CHX counter 39.1
COc1ccccc1NC(c1ccc(Cl)cc1)c1nnc(-c2cccc(F)c2)o1 (configuration not stated)	none (no result: LmPK inh, Giardia FBPA inh, Shiga inhibitor, CHX counter)
COC(=O)N/N=C/c1cn(CC(C)COc2ccccc2)c2ccccc12 (configuration not stated)	none
OCC1CCCN(C(=S)Nc2ccc(Nc3ccccc3)cc2)C1 (configuration not stated)	Shiga inhibitor 61.3, CHX counter 29.3
CCn1c(SCC(=O)c2ccc(C)cc2)nnc1-c1ccncc1	none
O=C(NC1CCCCC1)c1ccc(CS(=O)Cc2ccccc2Cl)o1 (configuration not stated)	Sm TGR block 45µM (no result: Giardia FBPA inh)
CCOC(=O)c1c(C)[nH]c(C(=O)CSc2ccccc2)c1C	Shiga inhibitor 53, CHX counter 43
CC(=O)c1cnc2cc(-c3ccc(Cl)cc3)nn2c1C	Shiga inhibitor 56, CHX counter 21
Cn1ccc2cc(S(=O)(=O)N3CCN(C(=O)Nc4cccc(F)c4)CC3)ccc21	none (no result: LmPK inh, Giardia FBPA inh, Shiga inhibitor, CHX counter)
COc1ccc(/C(C)=N/NC(=O)c2ccc(N(C)C)cc2)cc1	none
COc1ccc(OCC(=O)NNc2nc3ccccc3s2)cc1	Shiga inhibitor 77, CHX counter 44
O=C(Nc1sc2c(c1C(=O)c1ccccc1)CCCC2)c1cccnc1	none
CCCCN(C(=O)NC(=O)C1=C(N2CCOCC2)/C(=C/c2ccccc2)CC1)S(C)(=O)=O	none
CCCNC(=O)[C@@H]1CCCN1C(=O)[C@@H]1Cc2ccccc2CN1	none
C=CCNC(=O)NC(=S)c1ccccc1	CHX counter 23
CCCSc1ncnc2c1oc1ccccc12	CHX counter 25
CC(C)(C)c1nc(NC(=O)Nc2ccccc2)sc1Br	Shiga inhibitor 71, CHX counter 46
Cc1cc(C)n(CC(=O)Nc2ccc(F)c(F)c2)c(=O)c1C#N	none (no result: LmPK inh, Giardia FBPA inh, Shiga inhibitor, CHX counter)
O=[N+]([O-])c1ccc(S(=O)(=O)CC(CN2CCOCC2)N2CCOCC2)cc1 (configuration not stated)	Sm TGR block inconclusive
CCc1ccc(NC(=O)N2CCN(c3nnc(C)c4c(C)n(-c5ccc(Cl)cc5)nc34)CC2)cc1	none (no result: LmPK inh, Giardia FBPA inh, Shiga inhibitor, CHX counter)
Cc1cccc([N+](=O)[O-])c1	none (no result: LmPK inh, Giardia FBPA inh, Shiga inhibitor, CHX counter)
Cc1ccc(CN2CCNC(=O)C2CC(=O)N(C)C2CCCCC2)cc1 (configuration not stated)	Sm TGR block 45µM (no result: Giardia FBPA inh)
COc1ccc(N2CCN(C(=O)Cn3cnc4nc5c(cc4c3=O)CCCC5)CC2)cc1	none (no result: LmPK inh, Giardia FBPA inh, Shiga inhibitor, CHX counter)
O=c1c2ccccc2cnn1Cc1n[nH]c(=S)n1-c1cc(Cl)cc(Cl)c1	TbPYK inhibitor 6.31µM
COc1ccc(Br)c2c1-c1nc(NC(=O)c3ccc(F)cc3)sc1C2	none (no result: LmPK inh, Giardia FBPA inh, Shiga inhibitor, CHX counter)
CN(CC1CCOCC1)C(=O)CC1C(=O)NCCN1Cc1cccc(F)c1 (configuration not stated)	Sm TGR block inconclusive
CC(=O)N1N=C(c2ccc(Br)cc2)CC1c1cn(C)c2ccccc12 (configuration not stated)	none
Cc1cc(C)c2c(=O)cc(C(=O)NCc3ccc(S(N)(=O)=O)cc3)oc2c1	none (no result: LmPK inh, Giardia FBPA inh, Shiga inhibitor, CHX counter)
CCC/C=N/Nc1nc2ccccc2s1	Shiga inhibitor 108, CHX counter 35 (no result: Sm TGR block)
COc1ccc(C(=O)N2CCN(Cc3ccccc3C(F)(F)F)CC2)cc1	Giardia FBPA inh inconclusive
CCC(=O)Nc1cccc(NC(=S)NC(=O)c2ccc(Cl)cc2Cl)c1	CHX counter 42
Cc1ccc(N2CC(O)(c3cccs3)[N+]3=C2CCCC3)cc1 (configuration not stated)	none
Cc1cccc([C@@H]2CN(C)CCc3c2cc(O)c(O)c3Cl)c1	none (no result: LmPK inh, Shiga inhibitor, CHX counter, Sm TGR block, TbPYK inhibitor)
COc1ccc(C2=CSC3=C(C(=O)c4cccc(S(=O)(=O)N(C)C)c4)CCN23)cc1	Sm TGR block 1µM, TbPYK inhibitor inconclusive
O=S(=O)(c1ccccc1)N1CCN(c2nc3ccccc3s2)CC1	none
CCOC(=O)c1c(C)nc(-c2ccccc2)nc1N	Shiga inhibitor 123, CHX counter 33
COc1ccccc1NC(=O)c1cc(N)cc(C(=O)Nc2ccccc2OC)c1	none (no result: LmPK inh, Giardia FBPA inh, Shiga inhibitor, CHX counter, Sm TGR block)
Cc1ccc(CSc2nc3ccccc3c(=O)n2Cc2ccco2)cc1	Shiga inhibitor 63, Sm TGR block inconclusive
N[C@@H](C(=O)O)c1ccc(C(=O)O)c(C(=O)O)c1	none (no result: LmPK inh, Shiga inhibitor, CHX counter, Sm TGR block, TbPYK inhibitor)
CC(=O)c1c(C)nc(-c2ccccc2)nc1N	Giardia FBPA inh inconclusive, Shiga inhibitor 58, CHX counter 29
Cc1cccc(NC(=O)CN2C(=O)N/C(=C\c3ccc(N4CCOCC4)cc3)C2=O)c1	Shiga inhibitor 68.2, CHX counter 39.2
O=C(O)c1ccccc1-c1ccccc1C(=O)Nc1ccc2c(c1)CCC2	none (no result: Shiga inhibitor)
CCN(CC)C(=O)C(=O)Nc1ccc(F)c(Cl)c1	Shiga inhibitor 87.9, CHX counter 28.2 (no result: Sm TGR block)
Cc1nnc(N2C(=O)C(O)=C(C(=O)c3ccco3)C2c2ccc(C(C)(C)C)cc2)s1 (configuration not stated)	CHX counter 12
COc1ccc(-c2nc3oc4cc(OC)ccc4c(=O)c3c(=O)n2Cc2ccco2)cc1	Sm TGR block 20µM
CCCOC(=O)c1ccc(-c2ccc(C=O)o2)cc1	Shiga inhibitor 139, CHX counter 44
C=CCn1c(O)c(C=Nc2ccccc2)sc1=S	Shiga inhibitor 63.7, CHX counter 27.7
CN(c1cccc(NC(=O)COc2ccccc2)c1)S(C)(=O)=O	Shiga inhibitor 75, CHX counter 43
CCn1c(O)c(C=Nc2ccccc2)sc1=S	Giardia FBPA inh inconclusive, Shiga inhibitor 85.1, CHX counter 38.3
O=C(CN1CCN(Cc2ccc(F)cc2)C1=O)NCc1ccccc1	none (no result: LmPK inh, Giardia FBPA inh, Shiga inhibitor, CHX counter)
NS(=O)(=O)c1ccc(NC(=O)c2ccc3c(c2)OCO3)cc1	none
Cc1cccc(CCNC(=O)C2CCC(CNS(=O)(=O)c3c(C)cc(C)cc3C)CC2)c1 (configuration not stated)	none (no result: LmPK inh, Giardia FBPA inh, Shiga inhibitor, CHX counter)
CCC(=O)Nc1cccc(-c2ccc(N3CCN(C)CC3)nn2)c1	Shiga inhibitor 74, CHX counter 16
CC(C)Oc1ccc(CNC(=O)CN2C(=O)c3cccnc3Oc3ccc(Cl)cc32)cc1	none (no result: LmPK inh, Giardia FBPA inh, Shiga inhibitor, CHX counter)
CCOC(=O)Cc1cnc(NC(=O)c2ccccc2)s1	Shiga inhibitor 91, CHX counter 53
COc1ccccc1NC(C)=[N+](C)CCNS(=O)(=O)c1ccc(Cl)cc1	TbPYK inhibitor inconclusive (no result: Giardia FBPA inh)
Cc1cccc(C2Nc3cccc4cccc(c34)N2)c1	Giardia FBPA inh inconclusive, Sm TGR block 20µM

Screening results from PubChem BioAssay.
